Sampled rows, rich in hits. Any-hit rate of the full collection: about 7.3%.
Tau fluor counter: counter-screen for tau fibril formation inhibitors. tau K18 P301L Alexa594 fluorescence, heparin fibrillization. Potency, µM (doses to about 57.7 µM). hit rate 0.93% among 280,000. AID 1463; further: nearly all actives have a fitted effect of over 55% in size
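Human K18 P301L tau (15 uM unlabeled plus 0.24 uM Alexa 594-labeled, final) in 100 mM sodium acetate pH 7 was mixed with compound and 20 uM heparin and incubated 6 hr at 37 C.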
Tau fibril ThT: inhibitors of human tau fibril formation, thioflavin T binding; AID 1460; recombinant tau K18 P301L (four-repeat tau fragment), heparin-induced fibrillization, ThT fluorescence; Potency, µM (doses to about 57.4 µM), most hits filed as inhibitors; hit rate 2.1% among 270,000; P10636; further: nearly all actives have a fitted effect of over 55% in size
Target sequence (P10636 561-689 P618L limits assumed): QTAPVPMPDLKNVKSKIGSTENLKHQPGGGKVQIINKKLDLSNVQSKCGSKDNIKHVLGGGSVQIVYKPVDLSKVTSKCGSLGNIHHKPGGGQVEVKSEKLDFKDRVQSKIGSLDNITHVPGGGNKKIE
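Aggregation was driven by heparin (20 uM final) acting on recombinant tau […] bearing P301L in 100 mM sodium acetate pH 7; fibrils were detected with Thioflavin T.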
RORg inh: inhibitors of mouse ROR gamma transcriptional activity; P51450; Drosophila S2 Gal4-RORgamma UAS-luciferase reporter, 20 h; Potency, µM (series often up to 53.6 µM), actives largely listed as inhibitors; hit rate 5.4% among 310,000; further: nearly all actives have a fitted effect of over 60% in size
Target sequence (P51450 whole entry, looked up, the tested form may be a part): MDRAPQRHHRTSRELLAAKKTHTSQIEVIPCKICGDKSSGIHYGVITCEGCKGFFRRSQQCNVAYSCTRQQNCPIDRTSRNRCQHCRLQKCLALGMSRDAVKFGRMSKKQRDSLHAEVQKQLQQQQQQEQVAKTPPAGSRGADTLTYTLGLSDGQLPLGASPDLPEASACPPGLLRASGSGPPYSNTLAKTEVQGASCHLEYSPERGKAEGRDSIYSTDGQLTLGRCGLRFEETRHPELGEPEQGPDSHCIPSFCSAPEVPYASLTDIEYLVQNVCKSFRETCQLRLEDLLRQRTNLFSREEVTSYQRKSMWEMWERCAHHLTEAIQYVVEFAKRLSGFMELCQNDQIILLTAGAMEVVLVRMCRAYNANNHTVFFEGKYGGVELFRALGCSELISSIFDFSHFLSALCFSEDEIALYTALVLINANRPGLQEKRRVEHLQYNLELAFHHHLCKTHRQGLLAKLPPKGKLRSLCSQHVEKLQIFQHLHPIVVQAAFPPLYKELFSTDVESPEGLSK
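Schneider cells (Drosophila), stable Gal4 DBD–ROR gamma + UAS-luc; 1 hr cmpd preincubation; Cu2+ induction 700 uM final; 20 hr ambient; luminescence.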
VP16 counter: Gal4-VP16 reporter inhibition counter-screen | Drosophila S2 Gal4-VP16 UAS-luciferase, luminescence, 20 h | Potency, µM (highest dose often 53.6 µM), usual class: inhibitors | hit rate 3.5% among 310,000;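 further: Gal4-VP16 expression switched on by copper sulfate through the metallothionein promoter; nearly all actives have a fitted effect of over 50% in size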
Tau FP inhib: tau fibrillization inhibition (FP); K18 P301L tau heparin fibrillization, Alexa594 FP, 6 h; hit rate 0.39% among 280,000; AID 1468; P10636; Potency, µM (doses to about 57.7 µM), hits mostly inhibitors; further: nearly all actives have a fitted effect of over 55% in size
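Compound effects on tau fibrillization are measured by Alexa 594 fluorescence polarization (ex 555, em 632 nm). K18 P301L tau is used at 15 uM with 0.24 uM labeled tracer, and 20 uM heparin induces aggregation over 6 hr at 37 C.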
Hits are given with their value; . = inactive; ? = inconclusive; / = not tested or not shown; [ ] = another dose, or the depositor's remark. The call rests on the fitted dose curve; in most records, active means well fitted curve in the direction sought with a large enough effect; inconclusive means small, poorly fitted or top-dose-only effect, or another doubt; inactive means no such curve, though single readings can be large; an effect the other way counts as inactive or inconclusive.

SMILES | Tau fluor counter | Tau fibril ThT | RORg inh | VP16 counter | Tau FP inhib
Cc1nc2ccccc2cc1OCc1ccccc1 | . | . | ? | ? | .
CCN(c1ccccc1)S(=O)(=O)c1ccc(C(=O)Nc2ncccc2O)cc1 | / | / | 20µM | ? | /
Cc1[nH]n(-c2ccccc2)c(=O)c1N=Nc1ccc(C(N)=O)cc1 | / | / | . | . | /
c1ccc(CN2CCN(c3ncnc4c3[nH]c3ccccc34)CC2)cc1 | ? | ? | ? | 15.8µM | .
CCCc1nc2ccccc2n1C(=S)SC | . | ? | 11µM | ? | .
N/C(=N\OC(=O)c1ccc(Cl)cc1)c1ccn[nH]1 | / | / | 14µM | ? | /
Cc1n[nH]c(=S)n1/N=C/c1cccc(OCc2ccccc2)c1 | . | . | . | . | .
O=C(N/N=C/c1c[nH]c2ccccc12)c1ccn(Cc2ccc(Cl)cc2Cl)n1 | 12.6µM[quencher] | ? | . | . | .
CNc1nc2ccccc2n1/N=C/c1cccc(OC)c1OC | . | ? | 12.6µM | . | .
CC(=O)N1CCOc2ccc(S(=O)(=O)N3CCC(C(=O)NCc4ccc(C)cc4)CC3)cc21 | / | / | . | . | /
Cc1ccc(C)c(NC(=O)c2cnc3sc(N4CCOCC4)nn3c2=O)c1 | . | . | / | / | .
CSc1ccccc1N=Cc1nc(-c2ccccc2)oc1O | ? | 20µM | . | . | .
CCOC(=O)N1CCN(Cc2nc3cc([N+](=O)[O-])ccc3n2C(C)C)CC1 | . | . | / | / | .
CCOc1ccc(N=C(NN)c2ccc3ccccc3n2)cc1 | ? | 10µM | 10µM | ? | .
O=C(Nc1ccccn1)c1ccc2ccccc2n1 | . | . | 10µM | ? | .
O=C1C(Cl)=C(Nc2ccccc2)C(=O)c2ccccc21 | 3.55µM[quencher] | 3.16µM | 12.6µM | 12.6µM | ?
S=c1[nH]ncn2c1cc1oc3ccccc3c12 | . | . | 2.5µM | . | .
O=C(Cc1ccc(F)cc1)Nc1nnc(-c2ccc(F)cc2)o1 | / | / | ? | 1.4µM | /
O=C(NN1C(=O)c2ccccc2NC1c1ccc([N+](=O)[O-])o1)c1ccc([N+](=O)[O-])cc1 (configuration not stated) | ? | 3.16µM | . | . | ?
CCOc1ccc2c(c1)nc(SCC(=O)c1ccc(Br)s1)n2C | . | ? | 14µM | ? | .
Cc1onc(-c2c(F)cccc2Cl)c1C(=O)Nc1nc2ccccc2[nH]1 | . | . | 2.8µM | ? | .
Cc1ccc(S(=O)(=O)NCCC(=O)Nc2ccc(Cl)c(Cl)c2)cc1 | ? | . | . | ? | ?
OCCN1CCN(c2nc(-c3ccccc3O)nc3ccccc23)CC1 | / | / | . | . | /
Cc1ccccc1NC1=C/C(=N\S(=O)(=O)c2cccs2)c2ccccc2C1=O | ? | 8.9µM | 4µM | 5.6µM | .
C[n+]1ccn(CC(=O)c2cccs2)c1 | / | / | 10µM | . | /
SMILES | Tau fluor counter | Tau fibril ThT | RORg inh | VP16 counter | Tau FP inhib
COCC(=O)N1CCC2(CCN(Cc3nccs3)CC2)CC1 | / | / | . | . | /
CCCC(=O)OCCNc1cc(SCc2ccco2)c2nonc2c1[N+](=O)[O-] | 4.47µM[quencher] | 3.98µM | ? | ? | ?
COc1ccc(OC)c(-n2c(-c3cccc(O)c3)n[nH]c2=S)c1 | . | . | .[0.365 µM] | / | .
O=[N+]([O-])c1ccc(Nc2nc(N/N=C\c3ccc4c(c3)OCO4)nc(N3CCCCC3)n2)cc1 | ? | 32µM | 4.5µM | ? | .
CCOC(=O)C1=C(NC(=S)NC(=O)c2ccccc2)c2ccccc2CC1(C)CC (configuration not stated) | . | . | 6.3µM | 7.1µM | .
CSCc1ccc(C(=O)NC(C)c2ccc(-n3ccnc3)cc2)cc1 (configuration not stated) | / | / | ? | . | /
COC(=O)CC(NC(=S)NC(=O)c1ccccc1)c1ccc(Br)cc1 (configuration not stated) | / | / | 13µM | ? | /
Cc1ccc(Nc2nc(-c3ccc(F)cc3)cs2)nc1 | / | / | . | ? | /
Cc1ccc(-c2cc(-c3ccccc3)nc(Cl)n2)cc1 | . | . | . | . | ?
COc1cc(CN2CCc3ccccc3C2)cc([N+](=O)[O-])c1O | / | / | . | . | /
CC(C)C[C@H](NC(=O)c1nc[nH]c1C(=O)N[C@@H](CC(C)C)C(=O)OC(C)(C)C)C(=O)OC(C)(C)C | . | . | ? | 11.2µM | .
Cc1ccc(/C=C/C(=O)Nc2ccncc2)o1 | . | ? | . | ? | .
C=CCn1c(N)cc(=O)nc1SCC(=O)NC(C)c1ccccc1 (configuration not stated) | . | . | . | 17.8µM | .
O=C(NCCc1c[nH]c2ccccc12)C1CCC(=O)N(CCc2cccc(F)c2)C1 (configuration not stated) | / | / | . | . | /
Cc1ccc(-c2cc3ncc(C(=O)c4cc([N+](=O)[O-])ccc4O)cn3n2)cc1 | . | 10µM | / | / | .
CCCCCCc1cc2cc(S(=O)(=O)c3ccc(C)cc3)c(=O)oc2cc1O | ? | . | ? | ? | .
Cc1ccc(CNC(=S)Nc2ccc(C)c([N+](=O)[O-])c2)cc1 | . | . | 6.3µM | 3.5µM | .
Fc1cccc(-c2n[nH]c(=S)n2-c2ccccc2)c1 | / | / | 8.9µM | 7.9µM | /
Cc1cccc(CCn2c(=O)c3ccccc3n(Cc3ccccc3C)c2=O)c1 | . | . | / | / | .
Cc1ccc(NC(=O)c2nc[nH]c2C(=O)N[C@@H](C)c2ccccc2)cc1 | ? | . | 1.1µM | 3.2µM | ?
CN(C)CC(=O)Nc1nc(-c2ccccc2)cs1 | . | . | 11.2µM | ? | ?
c1ccc2c(c1)CCN(c1ncnc3c1[nH]c1ccccc13)C2 | ? | ? | 12.6µM | 6.31µM | ?
COC(=O)c1cn(-c2ccccc2)nc1-c1ccc(OC)cc1 | . | . | . | . | .
CCOC(=O)c1c(-c2ccc(C)o2)csc1NC(=O)CSc1nnc(C)s1 | . | ? | ? | ? | .
CCc1ccccc1NC(=O)N1CCN(Cc2nc3ccc(C)cc3o2)CC1 | . | . | / | / | .
SMILES | Tau fluor counter | Tau fibril ThT | RORg inh | VP16 counter | Tau FP inhib
CCC(=O)NC(=S)Nc1cccc(NC(=O)c2ccccc2C)c1 | . | . | ? | . | .
O=C1CSC(=S)N1/N=C/c1ccc(O)c(O)c1O | ? | 3.5µM | . | . | 7.1µM
Cc1cccc(Nc2nnc(SC/C(O)=C(\C#N)c3nc4ccccc4[nH]3)s2)c1 | . | . | 7.08µM | 11.2µM | .
FC(F)Oc1ccc(NC(=S)Nn2cnnc2)cc1 | . | ? | . | . | .
N#CCCCS(=O)(=O)c1ccccc1 | . | . | . | . | .
CCOc1ccccc1CNC(=O)CCn1cccn1 | . | . | / | / | .
COc1cc(O)c(C(CC(=O)N2CCCC(C)C2)c2ccc(N(C)C)cc2)c(OC)c1 (configuration not stated) | . | . | 2µM | . | .
COc1ccc(C2=NC3(CCCCCC3)N(CC(=O)Nc3ccc(C)c(C)c3)C2=O)cc1 | . | . | / | / | ?

Screening results from PubChem BioAssay.
